The record followed here is paper PMC4336329 (PLoS ONE, 2015).

In all, about 310,000 compounds went through this assay and about 14,000 (4.5%) showed an effect of 50% or more. Effects have a minus sign here. The full list was thinned out, with strong results kept by preference.
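Further: peak tail current of the secondary pulse compared with the same well before compound.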

For the experiment, the target named is human ether-à-go-go-related gene (hERG) potassium channel (human, UniProt Q12809). In words: primary screen, population patch clamp on CHO cells stably expressing hERG; higher = less effect of the substance.
Chain of human ether-à-go-go-related gene (hERG) potassium channel (Q12809 whole entry, looked up): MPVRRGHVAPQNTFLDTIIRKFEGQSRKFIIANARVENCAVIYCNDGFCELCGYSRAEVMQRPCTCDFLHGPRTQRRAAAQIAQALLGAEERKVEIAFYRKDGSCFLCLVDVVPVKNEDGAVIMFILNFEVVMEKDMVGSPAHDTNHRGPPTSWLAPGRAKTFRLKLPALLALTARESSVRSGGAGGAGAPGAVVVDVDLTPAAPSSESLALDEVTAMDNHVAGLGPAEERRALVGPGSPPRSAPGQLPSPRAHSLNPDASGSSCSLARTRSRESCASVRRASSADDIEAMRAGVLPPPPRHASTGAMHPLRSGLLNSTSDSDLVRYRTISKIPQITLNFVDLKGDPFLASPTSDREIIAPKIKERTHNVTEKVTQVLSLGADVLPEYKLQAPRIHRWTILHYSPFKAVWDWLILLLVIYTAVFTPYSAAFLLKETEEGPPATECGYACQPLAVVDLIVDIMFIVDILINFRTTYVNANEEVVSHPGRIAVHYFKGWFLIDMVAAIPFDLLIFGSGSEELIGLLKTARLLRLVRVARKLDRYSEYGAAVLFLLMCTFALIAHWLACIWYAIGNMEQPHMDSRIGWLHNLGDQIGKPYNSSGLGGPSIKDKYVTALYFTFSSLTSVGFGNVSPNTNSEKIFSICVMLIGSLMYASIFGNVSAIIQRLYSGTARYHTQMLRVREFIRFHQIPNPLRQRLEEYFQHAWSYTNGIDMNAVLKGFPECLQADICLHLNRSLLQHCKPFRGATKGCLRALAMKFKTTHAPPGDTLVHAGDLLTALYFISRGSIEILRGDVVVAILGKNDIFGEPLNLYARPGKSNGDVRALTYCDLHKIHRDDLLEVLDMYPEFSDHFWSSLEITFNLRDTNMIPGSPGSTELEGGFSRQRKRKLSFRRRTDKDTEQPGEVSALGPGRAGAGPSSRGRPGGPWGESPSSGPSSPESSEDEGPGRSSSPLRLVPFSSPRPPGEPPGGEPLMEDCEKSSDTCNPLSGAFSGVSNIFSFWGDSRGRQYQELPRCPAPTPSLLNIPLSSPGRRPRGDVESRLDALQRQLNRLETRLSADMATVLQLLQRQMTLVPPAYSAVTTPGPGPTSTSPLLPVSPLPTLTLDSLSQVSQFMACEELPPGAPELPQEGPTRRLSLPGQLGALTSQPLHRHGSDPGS
In the case of `CC(=O)Nc1ccc(/C=N/NC(=O)CCN2CCN(c3ccccc3)CC2)cc1`, the “hERG current change (%, negative = inhibition) at 10uM” value came to -2.3%.
Under `CC(=O)Nc1ccc(S(=O)(=O)NCc2ccc3[nH]c(C)cc3c2)cc1` stands 21%; under `COc1ccc(OC)c(CN2CCN(C(=O)Cc3ccccc3)CC2)c1.O=C(O)C(=O)O`, -4.63%; under `CC1CCCCC1NC(=O)CCNS(=O)(=O)c1ccc2c(c1)CCC(=O)N2` (stereo not shown), 6.25%.
For `CC1(C)N=C(N)NC(Nc2ccccc2Cl)=N1`, the “hERG current change (%, negative = inhibition) at 10uM” value is given as 20.9%.
For `Cc1ccccc1C(=O)Nc1cc(S(=O)(=O)N2CCCCC2)ccc1N1CCN(C)CC1`, the “hERG current change (%, negative = inhibition) at 10uM” value is recorded as -37.4%.
Under `CCN(CC)c1nc(N)c([N+](=O)[O-])c(NCCO)n1` stands 12.1%; under `O=C(N/C(=C\c1ccccc1)C(=O)N1CCOCC1)c1ccccc1Cl`, 0.479%.
Under `COc1ccc(C(=O)N2CCC(C(=O)NC3CC3)CC2)cc1` stands 4.25%; under `Cc1ccc(C(=O)Cn2c(=N)n(CCN3CCOCC3)c3ccccc32)cc1.[Br-]`, -59.9%; under `Cc1ccc2nc3c(cc(C(=O)NC4CCCC4)c(=N)n3C3CCCCC3)c(=O)n2c1`, -77.2%.
Take `CCCN(CCC)CCCNC(=S)Nc1ccc2nc(N3CCN(CC)CC3)cc(C)c2c1`: the “hERG current change (%, negative = inhibition) at 10uM” value is listed as -3.08%.
As for `CCOc1ccc(S(=O)(=O)NCCC(=O)N2CCN(Cc3ccccc3)CC2)cc1`, the figure is -54.2%.
Under `CC1=CC(C)(C)Nc2ccc(C)cc21` stands -58.1%; under `CCCCn1c(=O)c(C(=O)Nc2ccccc2S(N)(=O)=O)c(O)c2ccccc21`, -12.3%; under `Cc1nc2c3cc(F)ccc3n(Cc3ccc(F)cc3)c2s1`, 13.8%.
As to `Brc1cc2c(cc1Br)OCCOCCOCCOCCO2`, the “hERG current change (%, negative = inhibition) at 10uM” value is listed as -76.5%.
As for `CN(CCO)c1nc2c(c(=O)n(Cc3ccc(Cl)cc3)c(=O)n2C)n1C`, the figure is 3.79%; as for `COc1cccc(CCNC(=O)c2ccc(OC)c(OC3CCN(C(C)C)CC3)c2)c1`, -57.4%; as for `CCC(C)(C)NC(=O)C(C(C)C)N(CC1CCCO1)C(=O)CNS(=O)(=O)c1ccccc1` (stereo not shown), -2.21%.
Under `Cc1nnc(NC(=O)CC(CN(C)S(=O)(=O)c2ccccc2)c2ccccc2)s1` (stereo not shown) stands -18.7%; under `CCOc1ccc(C(=O)N2CCN(c3ccccc3)CC2)cc1`, -36.3%; under `CN(C)C(=O)/C(=C/c1cn(-c2ccccc2)nc1-c1cccc([N+](=O)[O-])c1)NC(=O)c1ccccc1`, -29.1%.
As to `COc1ccc(/C=c2\sc3nc(-c4ccccc4OC)nn3c2=O)c(OC)c1`, the “hERG current change (%, negative = inhibition) at 10uM” value amounted to 9.67%.
Turning to `Cc1ccc(CN2CCC(CNS(=O)(=O)c3ccc(-c4ccc(=O)[nH]n4)s3)CC2)cc1`, the “hERG current change (%, negative = inhibition) at 10uM” value is given as -60.6%.
`O=C(CSc1ncn[nH]1)Nc1ccc(Br)cc1F`: the “hERG current change (%, negative = inhibition) at 10uM” value was -5.57%.
Under `Cc1ccc(-c2nnc(N3CCN(c4ccccn4)CC3)c3ccccc23)cc1` stands -46.3%; under `CCCn1c(N)c(C(=O)CN(C)CC(=O)Nc2ccc(F)cc2)c(=O)[nH]c1=O`, -70.6%; under `CCC(C)Sc1cccc(-c2nc3cc(C)ccn3c2NCc2ccccc2)c1.O=C(O)C(F)(F)F` (stereo not shown), 4.02%.
As for `CCCNC(=O)N1CCC(c2nc3ccccc3s2)CC1`, the figure is -16.8%.
As for `CCc1ccc(NC(=O)C[n+]2cc(-c3ccc(C)cc3)n3c2CCC3)cc1.[Cl-]`, the figure is -63.1%; as for `Cc1ccc(S(=O)(=O)c2cc3c(=O)n4ccccc4nc3n(C3CCCC3)c2=N)cc1`, 6.01%.
With `O=C(NCc1ccco1)c1ccc2c(=O)n(CC3CCCO3)c(=S)[nH]c2c1` (stereo not shown), the “hERG current change (%, negative = inhibition) at 10uM” value stood at -1.68%.
Turning to `CCOCC(=O)Nc1c(C(=O)OCC)oc2ccccc12`, the “hERG current change (%, negative = inhibition) at 10uM” value was -11.1%.
Under `N/C(Cc1ccc([N+](=O)[O-])cc1)=N\OC(=O)c1ccc2ccccc2c1` stands 2.02%; under `Cc1ccc(-n2ncc3c(NCC4CCCO4)ncnc32)c(C)c1` (stereo not shown), 12.9%.
As for `O=S(=O)(c1ccc(Cl)cc1)N1CCN(c2ccccn2)CC1`, the figure is -4.62%.
In the case of `COc1cccc(N2CCN(C(=O)CN(C)S(=O)(=O)c3ccc4c(c3)c(=O)n(C)c(=O)n4C)CC2)c1`, the “hERG current change (%, negative = inhibition) at 10uM” value is on record as -10.8%.
As for `Cc1oc(-c2ccc(-c3ccccc3)cc2)nc1CN(CCO)C(C)C`, the figure is -44.1%.
`Cc1onc(-c2ccccc2Cl)c1C(=O)Nc1nnc(-c2ccc(Cl)cc2Cl)s1`: the “hERG current change (%, negative = inhibition) at 10uM” value is 17%.
On to `O=C(CN1CCN(C(=O)c2cccc(F)c2)CC1)Nc1ccccc1F`, for which the “hERG current change (%, negative = inhibition) at 10uM” value is -70.1%.
Under `COc1ccc(N(CC(=O)N2CCN(c3ccccc3F)CC2)S(=O)(=O)c2c(C)n[nH]c2C)cc1` stands -20.6%.
Under `Cc1ccc(Cl)cc1NC(=O)CN1CCN(S(=O)(=O)N2CCC(C)CC2)CC1` stands -41.3%; under `CCn1c(SCC(=O)Nc2ccc3c(c2)OCO3)nc2c1c(=O)n(C)c(=O)n2C`, -0.539%; under `CCC(=NCCc1ccccc1)c1c(O)[nH]c(=O)[nH]c1=O`, 10.1%.
On to `CCN(CC)CCN(C(=O)c1ccc(S(=O)(=O)N(CC)c2ccccc2)cc1)c1nc2c(OC)ccc(OC)c2s1.Cl`, for which the “hERG current change (%, negative = inhibition) at 10uM” value is -27%.
Under `N#CCc1ccc(NC(=O)CSc2nnc(C3CC3)n2C2CC2)cc1` stands 9.18%.
As for `O=P(O)(Oc1ccccc1)OC(c1ccccc1)C(F)(F)C(F)(F)F` (stereo not shown), the figure is 27.3%.
For the molecule `CCCCSCCCNC(=S)Nc1ccccc1C`, the “hERG current change (%, negative = inhibition) at 10uM” value came to 5.08%.
As for `C=CCc1ccc(OCC(O)COCC)c(OC)c1` (stereo not shown), the figure is -3.56%; as for `O=C(c1ccco1)N1CCN(S(=O)(=O)c2cc(Cl)ccc2Cl)CC1`, -21.5%; as for `CS(=O)(=O)N(CC(=O)N1CCN(Cc2ccccc2)CC1)c1ccccc1F`, -5.93%.
Under `O=c1cc(-c2ccncc2)oc2c1ccc1ccccc12` stands -4.57%.
As for `COc1ccc(NC(=S)NC(=O)/C=C/c2ccco2)cc1`, the figure is -4.31%; as for `O=C1C(O)CC2c3ccccc3CC3(CCCC3)N12` (stereo not shown), 6.83%; as for `Cc1cc(OCC(=O)NNC(=O)CCc2ccccc2)ccc1Br`, 17.6%.
Consider `CCOc1ccc(C(=O)CCC(=O)N2CCN(S(=O)(=O)c3cccc(F)c3)CC2)cc1`, for which the “hERG current change (%, negative = inhibition) at 10uM” value is reported as -30.7%.
Under `CCN1CCN(C(=S)Nc2ccc3nc(N4CCN(C)CC4)cc(C)c3c2)CC1` stands -2.94%.
In the case of `CCNC(=O)CSc1nc(-c2ccccc2)cs1`, the “hERG current change (%, negative = inhibition) at 10uM” value was -4.81%.
As for `CC(=O)Nc1nnc(CCS(=O)(=O)c2ccc(C)c(C)c2)s1`, the figure is 8.73%; as for `O=C(c1ccccc1)N1CCN(C(=S)NCc2ccc3c(c2)OCO3)CC1`, -59.4%; as for `CCOC(=O)C1(CCOc2ccccc2)CCN(Cc2cc(OC)c3c(c2)OCO3)CC1`, -72.1%.
Under `Cc1ccccc1-c1nnc(CN2CCN(C(=O)c3ccco3)CC2)o1` stands -14.2%; under `CN1CCN(C(=O)c2ccc3c(c2)NC(=O)C(N2CCOCC2)S3)CC1` (stereo not shown), 3.85%.
Under `COc1ccccc1NC(=O)CSc1nnc(C2CCCCC2)n1N` stands 5.54%.
Turning to `CCn1cc(CN2CCc3c([nH]c4ccccc34)C2c2cccc(O)c2)c(C)n1` (stereo not shown), the “hERG current change (%, negative = inhibition) at 10uM” value is recorded as -18.8%.
As for `Cc1cc(C=C2C(=O)c3ccccc3C2=O)c(C)n1-c1ccc(C(=O)O)cc1`, the figure is 1.68%; as for `COc1ccccc1NC(=O)c1ccc(-n2ccnc2)c([N+](=O)[O-])c1`, 15.1%.
As for `COC(=O)C1=C(C)N(Cc2ccccc2)C(=NCc2ccc(OC)cc2)N[C@H]1c1cccc(F)c1`, the figure is 6.76%.
As for `Cc1cccn2c(=O)c3cc(S(=O)(=O)c4ccccc4)c(=N)n(Cc4ccc(F)cc4)c3nc12`, the figure is 24.7%; as for `COc1ccc(-c2cc(C)no2)cc1S(=O)(=O)N(C)c1ccc(C)c(C)c1`, -1.83%; as for `O=C(CNC(=O)/C(=C\c1ccccc1)NC(=O)c1ccc(Br)cc1)OCc1ccccc1`, -69.1%.
Take `CCOC(=O)C1(Cc2ccc(Cl)cc2)CCN(C(=O)c2cscn2)CC1`: the “hERG current change (%, negative = inhibition) at 10uM” value is on record as -37.4%.
Take `Cc1ccc(OCC(=O)N2CCC(N3CCCCCC3)CC2)cc1`: the “hERG current change (%, negative = inhibition) at 10uM” value is on record as -28.3%.
Under `CN1CCN(c2cc(N3CCc4ccccc4C3)c(F)cc2[N+](=O)[O-])CC1` stands -44.2%; under `CCc1nnc(NC(=O)CSc2ccc(-c3ccccc3OC)nn2)s1`, -7.08%.
Under `CN(CCc1ccccc1)c1ccc([N+](=O)[O-])cn1` stands 2.08%; under `Cc1ccc(-n2nnnc2SCC(=O)NNC(=O)c2ccco2)cc1C`, 24.3%.
Under `CCN(CC)C(=O)C(=O)c1ccn(-c2c(C)csc2C(=O)OC)c1` stands -9.5%.
Turning to `O=C(OCc1cccnc1)C1=Cc2ccccc2OC1`, the “hERG current change (%, negative = inhibition) at 10uM” value was -64.9%.
Under `O=C(Nc1cccc(-c2nnc(-c3ccccc3)o2)c1)C1CCCO1` (stereo not shown) stands -66.5%; under `CN1C(C(=O)NCc2ccccc2)CC2Cn3c(nc4cc5ccccc5cc43)C21` (stereo not shown), -67.9%; under `C=CCOc1ccc(/C=C/C(=O)OCC(=O)N(C)CC(=O)Nc2ccc(F)cc2)cc1`, 7.74%.
Under `N=c1c2c3c(sc2ncn1Cc1ccccc1)CCCC3` stands -49.7%; under `Cc1nccnc1Sc1ccccc1`, 22.4%.
As for `Nc1nnnn1/N=C/c1ccccc1OCc1ccccc1`, the figure is 19%.
As for `CCOc1ccc(S(=O)(=O)NCCC(=O)NCC(c2ccco2)N2CCCCC2)cc1` (stereo not shown), the “hERG current change (%, negative = inhibition) at 10uM” value is -17.7%.
In the case of `CCc1ccc(-c2cc(C)no2)cc1S(=O)(=O)N1CCN(C(=O)c2ccco2)CC1`, the “hERG current change (%, negative = inhibition) at 10uM” value is reported as -59.6%.
